Source: publication PMC7862700, “An all-to-all approach to the identification of sequence-specific readers for epigenetic DNA modifications on cytosine”

Tests used:
Assay in all cases: DAPPL (digital affinity profiling via proximity ligation, sequencing); 10 mM Tris-HCl pH 7.5, 50 mM NaCl, 1 mM DTT, 4% glycerol, room temperature, 30 min; GST-TFs on glutathione beads, 16-mer random dsDNA library, 0.1% formaldehyde crosslink after washing; high values mean tight binding
[1] = biological target: ETV5 (Homo sapiens, UniProt P41161 1-510); conditions: protein: recombinant; tags: N-terminal GST; dsDNA, one strand shown
Chain of ETV5 (P41161 whole entry, the tested form may be a part): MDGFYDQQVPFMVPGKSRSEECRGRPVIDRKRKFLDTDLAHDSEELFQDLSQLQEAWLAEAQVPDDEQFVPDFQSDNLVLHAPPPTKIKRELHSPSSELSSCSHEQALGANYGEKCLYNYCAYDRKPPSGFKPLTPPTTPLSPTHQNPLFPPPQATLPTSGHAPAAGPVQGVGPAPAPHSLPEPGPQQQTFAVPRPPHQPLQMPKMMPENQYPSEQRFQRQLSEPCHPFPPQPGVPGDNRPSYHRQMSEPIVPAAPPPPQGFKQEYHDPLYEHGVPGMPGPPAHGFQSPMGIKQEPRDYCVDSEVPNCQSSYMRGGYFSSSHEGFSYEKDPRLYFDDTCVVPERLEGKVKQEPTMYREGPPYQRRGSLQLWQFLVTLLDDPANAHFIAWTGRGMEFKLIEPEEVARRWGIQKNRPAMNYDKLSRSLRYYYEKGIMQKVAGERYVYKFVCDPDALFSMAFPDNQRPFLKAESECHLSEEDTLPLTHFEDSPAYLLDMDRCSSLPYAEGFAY
Procedure, shortened: (§1)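 A tag-only sample was pooled with DNA-barcoded human transcription factors that had been expressed in yeast as GST fusions and captured on glutathione beads. The pools were incubated for 30 min at room temperature with 200 nmole of a random double-stranded 16-mer DNA library in Tris/NaCl/DTT/glycerol buffer, then washed, crosslinked with 0.1% formaldehyde, proximity-ligated (BsaI/T4 ligase, 1 h, 37 °C), PCR-amplified and sequenced on an Illumina NextSeq500. Binding signal is each hexamer's read frequency for a factor divided by its frequency for the tag-only sample.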

[2] = biological target: HSF1 (Homo sapiens, UniProt Q00613 1-529); conditions: protein: recombinant; tags: N-terminal GST; chain copies: 3; dsDNA, one strand shown
Chain of HSF1 (Q00613 whole entry): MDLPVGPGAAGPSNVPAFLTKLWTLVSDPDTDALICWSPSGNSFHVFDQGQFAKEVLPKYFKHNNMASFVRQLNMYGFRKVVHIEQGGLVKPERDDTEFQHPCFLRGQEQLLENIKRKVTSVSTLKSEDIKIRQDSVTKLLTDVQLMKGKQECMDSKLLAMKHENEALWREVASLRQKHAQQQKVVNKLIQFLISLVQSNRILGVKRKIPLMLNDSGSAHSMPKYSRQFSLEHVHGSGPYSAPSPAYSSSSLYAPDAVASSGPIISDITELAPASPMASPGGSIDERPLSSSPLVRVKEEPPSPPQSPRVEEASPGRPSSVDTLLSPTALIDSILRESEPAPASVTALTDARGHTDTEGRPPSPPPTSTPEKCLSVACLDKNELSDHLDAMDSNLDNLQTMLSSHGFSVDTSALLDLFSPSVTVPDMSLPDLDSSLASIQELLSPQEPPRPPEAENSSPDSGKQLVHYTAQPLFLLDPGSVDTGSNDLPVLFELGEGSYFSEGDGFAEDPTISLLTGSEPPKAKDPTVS
Procedure, shortened: as §1

[3] = biological target: T1, SPIC (Homo sapiens, UniProt Q8N5J4 1-248); conditions: protein: recombinant; tags: N-terminal GST; dsDNA, one strand shown
T1 sequence: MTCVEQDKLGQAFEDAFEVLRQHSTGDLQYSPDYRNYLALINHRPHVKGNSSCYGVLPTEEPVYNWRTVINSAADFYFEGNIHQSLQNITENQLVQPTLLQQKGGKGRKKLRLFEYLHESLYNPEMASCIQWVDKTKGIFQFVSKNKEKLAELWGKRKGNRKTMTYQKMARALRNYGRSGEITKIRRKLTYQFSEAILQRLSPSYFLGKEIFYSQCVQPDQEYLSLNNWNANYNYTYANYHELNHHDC
Procedure, shortened: as §1

[4] = biological target: ELF4 (Homo sapiens, UniProt Q99607 1-663); conditions: protein: recombinant; tags: N-terminal GST; dsDNA, one strand shown
Chain of ELF4 (Q99607 whole entry): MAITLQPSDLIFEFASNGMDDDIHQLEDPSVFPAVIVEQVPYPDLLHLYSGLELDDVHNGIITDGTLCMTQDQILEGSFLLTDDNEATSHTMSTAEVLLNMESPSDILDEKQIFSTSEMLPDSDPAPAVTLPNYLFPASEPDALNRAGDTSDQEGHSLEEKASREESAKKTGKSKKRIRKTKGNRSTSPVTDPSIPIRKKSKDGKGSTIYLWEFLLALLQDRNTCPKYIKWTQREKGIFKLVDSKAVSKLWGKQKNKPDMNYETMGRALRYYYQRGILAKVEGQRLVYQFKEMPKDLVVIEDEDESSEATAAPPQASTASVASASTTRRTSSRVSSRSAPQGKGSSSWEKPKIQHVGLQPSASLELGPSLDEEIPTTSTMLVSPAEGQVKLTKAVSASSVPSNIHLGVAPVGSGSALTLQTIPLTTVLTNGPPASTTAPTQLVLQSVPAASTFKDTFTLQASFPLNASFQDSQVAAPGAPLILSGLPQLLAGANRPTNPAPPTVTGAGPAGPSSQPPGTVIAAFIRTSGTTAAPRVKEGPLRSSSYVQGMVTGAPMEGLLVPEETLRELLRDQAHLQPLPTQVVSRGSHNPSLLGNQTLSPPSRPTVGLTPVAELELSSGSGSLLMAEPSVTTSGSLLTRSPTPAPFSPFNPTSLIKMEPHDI
Procedure, shortened: as §1

[5] = biological target: T2, ELK4 (Homo sapiens, UniProt P28324-2 1-405); conditions: protein: recombinant; tags: N-terminal GST; dsDNA, one strand shown
T2 sequence: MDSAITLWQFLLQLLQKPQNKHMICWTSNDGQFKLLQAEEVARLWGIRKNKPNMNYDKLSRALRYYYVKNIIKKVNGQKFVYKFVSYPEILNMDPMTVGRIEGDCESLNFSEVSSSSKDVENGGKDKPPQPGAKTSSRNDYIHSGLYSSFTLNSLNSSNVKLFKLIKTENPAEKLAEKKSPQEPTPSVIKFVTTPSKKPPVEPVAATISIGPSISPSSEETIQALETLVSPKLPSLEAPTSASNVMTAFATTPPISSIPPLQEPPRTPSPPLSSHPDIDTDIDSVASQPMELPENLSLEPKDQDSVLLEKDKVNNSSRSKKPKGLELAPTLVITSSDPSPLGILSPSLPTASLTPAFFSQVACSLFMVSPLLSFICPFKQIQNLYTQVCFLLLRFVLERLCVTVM
Procedure, shortened: as §1

[6] = biological target: T3, ETV2 (Homo sapiens, UniProt O00321 1-342); conditions: protein: recombinant; tags: N-terminal GST; dsDNA, one strand shown
T3 sequence: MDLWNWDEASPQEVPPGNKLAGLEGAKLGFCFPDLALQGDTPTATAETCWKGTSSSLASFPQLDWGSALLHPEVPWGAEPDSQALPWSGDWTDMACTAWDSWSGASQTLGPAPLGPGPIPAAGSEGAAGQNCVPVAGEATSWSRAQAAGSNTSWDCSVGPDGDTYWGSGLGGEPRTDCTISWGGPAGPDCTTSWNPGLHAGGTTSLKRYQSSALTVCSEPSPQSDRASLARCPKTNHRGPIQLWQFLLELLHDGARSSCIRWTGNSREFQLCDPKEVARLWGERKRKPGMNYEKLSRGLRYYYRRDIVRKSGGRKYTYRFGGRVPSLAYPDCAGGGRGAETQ
Procedure, shortened: as §1

[7] = biological target: T4, ELF3 (Homo sapiens, UniProt P78545 1-371); conditions: protein: recombinant; tags: N-terminal GST; dsDNA, one strand shown
T4 sequence: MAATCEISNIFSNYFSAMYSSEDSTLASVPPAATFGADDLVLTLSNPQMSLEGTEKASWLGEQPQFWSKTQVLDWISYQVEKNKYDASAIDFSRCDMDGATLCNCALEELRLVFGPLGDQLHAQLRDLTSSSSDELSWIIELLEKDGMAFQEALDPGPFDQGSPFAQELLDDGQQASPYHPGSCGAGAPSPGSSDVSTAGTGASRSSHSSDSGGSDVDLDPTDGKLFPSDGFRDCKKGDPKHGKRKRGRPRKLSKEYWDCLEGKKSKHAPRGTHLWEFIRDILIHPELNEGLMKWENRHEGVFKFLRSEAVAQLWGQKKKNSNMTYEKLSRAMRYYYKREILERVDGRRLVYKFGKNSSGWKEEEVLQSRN
Procedure, shortened: as §1

[8] = biological target: CRX (Homo sapiens, UniProt O43186 1-299); conditions: protein: recombinant; tags: N-terminal GST; dsDNA, one strand shown
Chain of CRX (O43186 whole entry): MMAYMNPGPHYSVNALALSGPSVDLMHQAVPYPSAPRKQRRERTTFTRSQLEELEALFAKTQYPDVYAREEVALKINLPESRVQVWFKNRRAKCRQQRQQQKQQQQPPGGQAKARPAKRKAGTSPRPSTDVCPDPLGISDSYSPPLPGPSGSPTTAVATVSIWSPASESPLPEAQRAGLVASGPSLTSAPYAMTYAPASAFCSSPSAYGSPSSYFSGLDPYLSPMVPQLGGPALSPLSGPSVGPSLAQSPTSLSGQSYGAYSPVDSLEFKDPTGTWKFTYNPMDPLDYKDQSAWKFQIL
Procedure, shortened: as §1

[9] = biological target: ETV1 (Homo sapiens, UniProt P50549 1-477); conditions: protein: recombinant; tags: N-terminal GST; dsDNA, one strand shown
Chain of ETV1 (P50549 whole entry): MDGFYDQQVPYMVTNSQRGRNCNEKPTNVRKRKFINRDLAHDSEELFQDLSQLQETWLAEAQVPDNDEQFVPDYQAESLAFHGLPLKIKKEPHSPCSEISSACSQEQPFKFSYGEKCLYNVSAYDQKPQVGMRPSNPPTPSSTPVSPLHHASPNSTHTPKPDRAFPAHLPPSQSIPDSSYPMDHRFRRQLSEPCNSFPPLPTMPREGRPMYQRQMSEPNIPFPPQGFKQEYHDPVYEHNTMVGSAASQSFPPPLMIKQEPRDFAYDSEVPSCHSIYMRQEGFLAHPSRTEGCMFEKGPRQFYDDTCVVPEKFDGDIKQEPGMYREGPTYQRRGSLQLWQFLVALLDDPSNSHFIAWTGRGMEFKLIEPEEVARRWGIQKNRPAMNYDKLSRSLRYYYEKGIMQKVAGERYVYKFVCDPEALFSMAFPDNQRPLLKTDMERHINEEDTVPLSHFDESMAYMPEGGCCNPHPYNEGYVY
Procedure, shortened: as §1

Question: What does the source list for TTACTG?
Answer: binding signal [1]: 1.15 fold enrichment (6-mer frequency, TF over GST control); binding signal [2]: 1.52 fold enrichment (6-mer frequency, TF over GST control); binding signal [3]: 1.18 fold enrichment (6-mer frequency, TF over GST control); binding signal [4]: 1.11 fold enrichment (6-mer frequency, TF over GST control); binding signal [5]: 1.16 fold enrichment (6-mer frequency, TF over GST control); binding signal [6]: 1.12 fold enrichment (6-mer frequency, TF over GST control); binding signal [7]: 1.21 fold enrichment (6-mer frequency, TF over GST control); binding signal [8]: 1.84 fold enrichment (6-mer frequency, TF over GST control); binding signal [9]: 1.01 fold enrichment (6-mer frequency, TF over GST control)
